The supplement of paper PMC8371130
Where a name gives a salt, the structure may show the parent alone.

Tested on: HL-1
Assay: relative cell viability (CellTiter-Glo) vs DMSO control (% of DMSO control); higher = more viable cells
Details: oxygen condition: normoxia 72 h; 200 nM
How it was run: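 HL-1 mouse atrial cardiomyocytes were seeded into 384-well plates at 1000 cells per well along with compounds at 40, 200, 1000 or 5000 nM in 0.01% DMSO. After one day, the cells were moved to a hypoxic workstation (1% O2) for 48 h and then reoxygenated for 24 h in a normal incubator, while others remained in normoxia for the same period. Cell viability was measured by CellTiter-Glo luminescence and normalised to vehicle-treated control cells.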

SMILES | relative cell viability
COc1ccccc1N1CCN(CC(O)COc2cccc3ccccc23)CC1 (stereo not given) [Naftopidil] | 100
OC(CCN1CCCC1)(c1ccccc1)C1CCCCC1 (stereo not given) [Procyclidine HCl] | 97.7
COc1ccc2cc1Oc1ccc(cc1)C[C@H]1c3c(cc4c(c3Oc3cc5c(cc3OC)CCN(C)[C@@H]5C2)OCO4)CCN1C [Cepharanthine] | 86.8
C=C1CC[C@H](O)C/C1=C/C=C1\CCC[C@]2(C)[C@@H]([C@H](C)/C=C/[C@H](C)C(C)C)CC[C@@H]12 [Vitamin D2] | 105
COc1cccc2c1C(=O)c1c(O)c3c(c(O)c1C2=O)C[C@@](O)(C(=O)CO)C[C@@H]3O[C@H]1C[C@H](N)[C@H](O)[C@H](C)O1 [Doxorubicin] | 55.4
CCOC(=O)c1c(C)n(C)c2ccc(O)cc12 [Mecarbinate] | 99.4
O=C(c1ccc(OCCN2CCCCC2)cc1)c1c(-c2ccc(O)cc2)sc2cc(O)ccc12 [Evista] | 107
CC(=O)O[C@H]1CC[C@@]2(C)C(=CC[C@@H]3[C@@H]2CC[C@]2(C)C(c4cccnc4)=CC[C@@H]32)C1 [Abiraterone Acetate] | 99.2
CN(Cc1cc(Br)cc(Br)c1N)C1CCCCC1 [Bromhexine HCl] | 108
C#CCN[C@@H]1CCc2ccccc21 [Rasagiline mesylate] | 92.9
